Here are results for five compounds from PubChem BioAssay (EPA / NIEHS).

Read-out in test [1]: Transforming growth factor beta 1 (TGFb1), TGFB1 (gene 7040)
The test is described as follows: BSK_KF3CT_TGFb1: BioMAP Diversity Plus: KF3CT Assay for Transforming growth factor beta 1 (TGFb1) Biomarker Activity (AID 2283072). The settings on record: primary human keratinocytes with fibroblasts; actives raise or lower the signal. The gist of the method:
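KF3CT co-culture (keratinocytes + fibroblasts), 24 h exposure → TGF-b1 ELISA → bidirectional fit, DMSO = baseline. Parallel SRB total-protein staining (0.1% SRB, 10% TCA fixation, 560 nm) for cytotoxicity.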

Read-out in test [2]: C-C motif chemokine 2 (Homo sapiens) (UniProt P13500)
The test can be described thus: BSK_KF3CT_MCP1: BioMAP Diversity Plus: KF3CT Assay for Monocyte Chemoattractant Protein 1 (MCP1/CCL2) Biomarker Activity (AID 2283073). The settings on record: primary human keratinocytes with fibroblasts; actives raise or lower the signal. The gist of the method: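 KF3CT skin co-culture (keratinocytes/foreskin fibroblasts), 24 h post-dose; MCP-1 by ELISA; gain/loss of signal fit bidirectionally vs DMSO baseline.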

Read-out in test [3]: Matrix Metallopeptidase 9 (MMP9), MMP9 (gene 4318)
The test can be described thus: BSK_KF3CT_MMP9: BioMAP Diversity Plus: KF3CT Assay for Matrix Metallopeptidase 9 (MMP9) Biomarker Activity (AID 2283074).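 For AC50: MMP9 protein level quantified by ELISA in the co-culture.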 The settings on record: primary human keratinocytes with fibroblasts; actives raise or lower the signal. The gist of the method:
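ELISA read-out of MMP-9 at 24 h post-dosing in a co-culture of human skin keratinocytes and foreskin fibroblasts. Gain or loss of signal was fitted in both directions against DMSO.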

Read-out in test [4]: urokinase plasminogen activator (uPA), PLAU (gene 5328)
The test is described as follows: BSK_KF3CT_uPA: BioMAP Diversity Plus: KF3CT Assay for urokinase plasminogen activator (uPA) Biomarker Activity (AID 2283075). The settings on record: primary human keratinocytes with fibroblasts; actives raise or lower the signal. In a few lines: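 Skin co-culture (keratinocytes + foreskin fibroblasts), human primary; 24 h post-dose; uPA by ELISA; gain/loss fit vs DMSO baseline.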

Read-out in test [5]: CD40, CD40 (gene 958)
The test is described as follows: BSK_LPS_CD40: BioMAP Diversity Plus: LPS Assay for CD40 Biomarker Activity (AID 2283076). The settings on record: primary human HUVEC with PBMC; actives raise or lower the signal. In a few lines:
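ELISA readout of CD40 in HUVEC/PBMC co-culture (BSK_LPS system), 24 h post-dosing; bidirectional curve fit, DMSO baseline; parallel SRB total-protein staining for cytotoxicity.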

Read-out in test [6]: E-selectin (Homo sapiens) (UniProt P16581)
The test can be described thus: BSK_LPS_Eselectin: BioMAP Diversity Plus: LPS Assay for Eselectin Biomarker Activity (AID 2283077). The settings on record: primary human HUVEC with PBMC; actives raise or lower the signal. The gist of the method: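 ELISA readout of E-selectin, 24 h post-dose, HUVEC + PBMC co-culture (LPS system). Gain or loss of signal vs DMSO baseline, bidirectional fit.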

Test [7] is described as follows: BSK_LPS_SRB: Viability Assessment in the BioMAP Diversity Plus: LPS Assay (AID 2283079).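 Note: total protein by sulforhodamine B absorbance as a cytotoxicity measure; measured one day after compound addition.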 The settings on record: primary human HUVEC with PBMC. The gist of the method:
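HUVEC + PBMC co-culture, LPS-stimulated; compound 24 h. 10% TCA fix, 0.1% SRB stain, A560. Bidirectional fit vs DMSO.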

Read-out in test [8]: Interleukin-1 alpha (IL1a), IL1A (gene 3552)
The test can be described thus: BSK_LPS_IL1a: BioMAP Diversity Plus: LPS Assay for Interleukin-1 alpha (IL1a) Biomarker Activity (AID 2283080). The settings on record: primary human HUVEC with PBMC; actives raise or lower the signal. In a few lines: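 HUVEC/PBMC co-culture, LPS system; 24 h after dosing; IL-1a by ELISA; gain or loss of signal fitted bidirectionally vs DMSO baseline.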

Read-out in test [9]: Monocyte Chemoattractant Protein-1 (MCP1), CCL2 (gene 6347)
The test can be described thus: BSK_LPS_MCP1: BioMAP Diversity Plus: LPS Assay for Monocyte Chemoattractant Protein-1 (MCP1) Biomarker Activity (AID 2283081).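 For AC50: secreted MCP-1 protein quantified by ELISA in culture supernatant.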 The settings on record: primary human HUVEC with PBMC; actives raise or lower the signal. The gist of the method: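 ELISA read-out of MCP-1 after 24 h chemical dosing of a human umbilical vein endothelial cell/peripheral blood mononuclear cell co-culture stimulated with LPS. Gain or loss of signal fitted relative to DMSO controls.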

Test [10] in a line: BSK_LPS_PGE2: BioMAP Diversity Plus: LPS Assay for Prostaglandin E2 (PGE2) Biomarker Activity (AID 2283082). The settings on record: primary human HUVEC with PBMC; actives raise or lower the signal. The gist of the method: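 Compounds were added to the LPS co-culture of endothelium and PBMC, and PGE2 was measured by ELISA after 24 h. Responses in either direction were fitted with DMSO as baseline.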

Read-out in test [11]: Macrophage colony-stimulating factor (MCSF), CSF1 (gene 1435)
The test can be described thus: BSK_LPS_MCSF: BioMAP Diversity Plus: LPS Assay for Macrophage colony-stimulating factor (MCSF) Biomarker Activity (AID 2283083). The settings on record: primary human HUVEC with PBMC; actives raise or lower the signal. In a few lines: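 HUVEC + PBMC co-culture (human primary), 24 h post-dose; M-CSF by ELISA; gain/loss of signal fitted bidirectionally vs DMSO baseline.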

Read-out in test [12]: Tissue Factor, F3 (gene 2152)
The test can be described thus: BSK_LPS_TissueFactor: BioMAP Diversity Plus: LPS Assay for Tissue Factor Biomarker Activity (AID 2283084). The settings on record: primary human HUVEC with PBMC; actives raise or lower the signal. In a few lines: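 HUVEC/PBMC co-culture, LPS-activated; CD142 ELISA read 24 h post-dose; bidirectional curve fit vs DMSO negative control.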

Read-out in test [13]: Tumor necrosis factor (Homo sapiens) (UniProt P01375)
The test can be described thus: BSK_LPS_TNFa: BioMAP Diversity Plus: LPS Assay for Tumour Necrosis Factor alpha (TNFa) Biomarker Activity (AID 2283085).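 For AC50: TNFa protein level quantified by ELISA in the co-culture.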 The settings on record: primary human HUVEC with PBMC; actives raise or lower the signal. The gist of the method: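 Cells (umbilical vein endothelium plus peripheral blood mononuclear cells) were dosed with chemical, incubated 24 h, then TNFa was quantified by ELISA; values derive from bidirectional fitting with DMSO as baseline.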

Read-out in test [14]: Vascular cell adhesion molecule 1 (VCAM1), VCAM1 (gene 7412)
The test can be described thus: BSK_LPS_VCAM1: BioMAP Diversity Plus: LPS Assay for Vascular cell adhesion molecule 1 (VCAM1) Biomarker Activity (AID 2283086). The settings on record: primary human HUVEC with PBMC; actives raise or lower the signal. In a few lines:
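Cells are dosed in an LPS-stimulated endothelial/mononuclear co-culture and, after 24 h, VCAM-1 is quantified by ELISA. Activity in either direction is fitted relative to the DMSO negative control.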

Read-out in another test: CD38, CD38 (gene 952)
The test can be described thus: BSK_SAg_CD38: BioMAP Diversity Plus: SAg Assay for CD38 Biomarker Activity (AID 2283087). The settings on record: primary human HUVEC with PBMC; actives raise or lower the signal. The gist of the method: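 CD38 quantified by ELISA (fluorescence) in a superantigen-activated endothelial cell–PBMC co-culture at 24 h post-dose. Activity fitted in both directions relative to DMSO; parallel SRB and Alamar Blue cytotoxicity read-outs.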

Read-out in test [15]: CD40, CD40 (gene 958)
The test can be described thus: BSK_SAg_CD40: BioMAP Diversity Plus: SAg Assay for CD40 Biomarker Activity (AID 2283088). The settings on record: primary human HUVEC with PBMC; actives raise or lower the signal. The gist of the method:
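HUVEC/PBMC co-culture, 24 h post-dose; CD40 by ELISA, fluorescence intensity; bidirectional fit vs DMSO negative control.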

Read-out in the next test: CD69, CD69 (gene 969)
The test can be described thus: BSK_SAg_CD69: BioMAP Diversity Plus: SAg Assay for CD69 Biomarker Activity (AID 2283089).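 For AC50: cell surface CD69 protein quantified by ELISA with fluorescence detection.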 The settings on record: primary human HUVEC with PBMC; actives raise or lower the signal. In a few lines: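 HUVEC co-cultured with PBMC were dosed with chemical, and CD69 was measured by ELISA with fluorescence read-out 24 h later. Bidirectional curve fitting used DMSO as negative control and activity baseline.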

Read-out in test [16]: Monocyte Chemoattractant Protein-1 (MCP1), CCL2 (gene 6347)
The test can be described thus: BSK_SAg_MCP1: BioMAP Diversity Plus: SAg Assay for Monocyte Chemoattractant Protein-1 (MCP1) Biomarker Activity (AID 2283090). The settings on record: primary human HUVEC with PBMC; actives raise or lower the signal. The gist of the method: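 Values derive from bidirectional fitting of ELISA-measured MCP1 against DMSO controls. Readings were taken 24 h after dosing human vascular endothelial cells co-cultured with peripheral blood mononuclear cells under superantigen stimulation.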

Read-out in test [17]: E-selectin (Homo sapiens) (UniProt P16581)
The test can be described thus: BSK_SAg_Eselectin: BioMAP Diversity Plus: SAg Assay for Eselectin Biomarker Activity (AID 2283091). The settings on record: primary human HUVEC with PBMC; actives raise or lower the signal. In a few lines:
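E-selectin ELISA readout at 24 h post-dosing in human umbilical vein endothelial cell/PBMC co-culture; gain or loss of signal fitted relative to DMSO baseline.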

Where “and” joins values, the source holds several entries; their conditions need not be identical. Identical values can stand only once. Where a structure was tested more than once in an assay, its records may differ in their call. Calls of active or inactive are those of the source. Rule for the calls: active = hit-call score of the fitted dose curve at least 0.9, where 1 is the maximum; inactive = score below 0.9.

Chain of E-selectin (Homo sapiens) (P16581 whole entry, looked up): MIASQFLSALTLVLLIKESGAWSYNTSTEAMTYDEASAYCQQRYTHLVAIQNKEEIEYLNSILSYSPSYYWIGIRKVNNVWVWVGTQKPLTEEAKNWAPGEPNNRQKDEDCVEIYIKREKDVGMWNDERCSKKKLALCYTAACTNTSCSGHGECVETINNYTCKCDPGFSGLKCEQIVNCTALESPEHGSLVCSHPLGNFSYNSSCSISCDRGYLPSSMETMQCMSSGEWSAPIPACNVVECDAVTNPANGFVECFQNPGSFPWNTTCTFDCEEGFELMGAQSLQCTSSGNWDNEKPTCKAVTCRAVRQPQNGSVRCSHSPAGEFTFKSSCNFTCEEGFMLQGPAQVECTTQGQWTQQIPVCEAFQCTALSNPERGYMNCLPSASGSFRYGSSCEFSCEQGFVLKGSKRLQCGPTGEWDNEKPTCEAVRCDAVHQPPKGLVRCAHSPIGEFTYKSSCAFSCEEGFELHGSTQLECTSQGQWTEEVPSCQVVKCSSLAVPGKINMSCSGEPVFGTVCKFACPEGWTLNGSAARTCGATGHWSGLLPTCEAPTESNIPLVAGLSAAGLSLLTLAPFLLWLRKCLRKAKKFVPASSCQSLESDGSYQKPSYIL
Chain of Tumor necrosis factor (Homo sapiens) (P01375 whole entry, looked up): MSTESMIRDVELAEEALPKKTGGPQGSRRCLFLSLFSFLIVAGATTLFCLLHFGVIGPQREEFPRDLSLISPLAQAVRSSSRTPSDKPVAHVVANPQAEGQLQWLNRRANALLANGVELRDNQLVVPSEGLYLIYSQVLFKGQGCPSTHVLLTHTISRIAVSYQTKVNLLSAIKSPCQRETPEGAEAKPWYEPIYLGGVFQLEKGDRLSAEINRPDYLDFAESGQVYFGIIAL

On to `C#C[C@]1(O)CC[C@H]2[C@@H]3CCC4=CC(=O)CC[C@@H]4[C@H]3CC[C@@]21C`, for which the outcome in test [1] is “inactive”; in test [2], “inactive”; in test [3], “inactive”; in [4], “inactive”; in the test with CD40, CD40 (gene 958) [5] it was “inactive”; in test [8] it was “inactive”. Besides, the outcome in [12] is “inactive”; with CD69, CD69 (gene 969) it was “inactive”. The concentration at half-maximal activity (AC50) is 6.29 µM (active) in test [6]; 5.96 µM (active) in [7]; 8.06 µM (active) in [9]; 20 µM (active) in test [10]; 6.38 µM (active) in [11]; 4.11 µM (active) in test [13]. Also, the AC50 was 8.21 µM (active) in test [14]; 7.1 µM (active) with CD38, CD38 (gene 952); 5.45 µM (active) with CD40, CD40 (gene 958) [15]; 5.76 µM (active) in [16].
For the compound `c1ccc2c(c1)ccc1ccccc12`, the outcome was “inactive” in [1]; “inactive” in test [2]; “inactive” in [3]; “inactive” in test [4]; “inactive” with CD40, CD40 (gene 958) [5]; “inactive” in test [6]. The result in test [7], in [8], in test [9], in test [10], in test [11] and in test [12] was inactive. The outcome in test [13] was “inactive”; in test [14], “inactive”; in the test with CD38, CD38 (gene 952) it was “inactive”; with CD40, CD40 (gene 958) [15], “inactive”; in the test with CD69, CD69 (gene 969), “inactive”; in test [16], “inactive”.
For the compound `CN1CCN(c2ccccc2/C=C2\SCCN(c3ccc(Cl)c(Cl)c3)C2=O)CC1`, the concentration at half-maximal activity (AC50) in test [1] is 29.1 µM (active); in test [2], 32.4 µM (active); in test [3] it was 26.8 µM (active); in [4] it was 30.1 µM (active); with CD40, CD40 (gene 958) [5], 7.34 µM (active); in test [7] it was 16.3 µM (active). Further, the AC50 in test [8] is 20 µM (active); in test [9] it was 12.1 µM (active); in [13] it was 20 µM (active); in test [14], 13 µM (active); with CD38, CD38 (gene 952), 24.1 µM (active); with CD40, CD40 (gene 958) [15], 20 µM (active). For the same compound, the AC50 is 20 µM (active) with CD69, CD69 (gene 969) and 23 µM (active) in [16]. Also, the result in [6], in [10], in [11] and in test [12] was inactive.
For the compound `FC(F)(I)C(F)(F)C(F)(F)C(F)(F)C(F)(F)C(F)(F)I`, the concentration at half-maximal activity (AC50) is 6.01 µM (active) [middle of 5 runs] in test [2]; 8.17 µM (active) [middle of 5 runs] in test [3]; 11.7 µM (active) [middle of 5 runs] in test [4]; 18 µM (active) [middle of 5 runs] in test [8]; 36.5 µM (active) [middle of 5 runs] in test [9]; 7.63 µM (active) and 7.34 µM (active) and 7.24 µM (active) in test [10]. Moreover, the AC50 in [13] was 20.2 µM (active) [middle of 5 runs]. For the same compound, in test [10], the result was inactive.
Turning to `O=C(O)Cc1cc(I)c(Oc2cc(I)c(O)c(I)c2)c(I)c1`, the AC50 in test [1] was 8.34 µM (active); in test [2], 11 µM (active); in test [3] it was 8.62 µM (active); in test [4] it was 18.8 µM (active); in the test with CD40, CD40 (gene 958) [5] it was 14.7 µM (active); in test [8], 21.2 µM (active). Further, the AC50 in test [9] was 23.9 µM (active); in test [10] it was 15.1 µM (active); in test [13], 17.4 µM (active); in [14], 13.4 µM (active); with CD38, CD38 (gene 952), 21.3 µM (active); with CD40, CD40 (gene 958) [15], 18.5 µM (active). For the same compound, the AC50 with CD69, CD69 (gene 969) was 15.3 µM (active); in test [16] it was 18.9 µM (active); in [17] it was 16.2 µM (active). Further, the outcome in test [6], in test [7], in test [11] and in test [12] was inactive.

In general, AC50 refers to the concentration at which the activity in the assay is half-maximal.
